# Screening results: PubChem, National Center for Advancing Translational Sciences (NCATS)
# Compounds with a hit are over-represented: about 2.5% of the library has one in this group of screens.
# VACV mCherry inh: vaccinia inhibition (mCherry reporter). Vaccinia virus mCherry reporter infection, fluorescence. Potency, µM (highest dose often 36.5 µM), for the others: at the top dose activity change, negative = inhibition, usual class: inhibitors. 310,000 tested, 0.63% active; calls by dose curve; tested in A549 cells; note: nearly all actives have a fitted effect of over 35% in size
# Lassa entry inh: inhibitors of Lassa virus binding or cell entry; Lassa virus pseudotype entry inhibition, cell reporter; Potency, µM (titrated, usually from 37.9 µM), inactives show top-dose activity change, negative = inhibition, actives largely listed as inhibitors; 300,000 tested, 1.2% active; AID 540256; calls by dose curve; tested in HEK293 cells; note: nearly all actives have a fitted effect of over 50% in size
# VACV Venus inh: inhibitors of vaccinia virus (Venus reporter); 330,000 tested, 0.46% active; Potency, µM (titrated, usually from 36.5 µM), for the others: at the top dose activity change, negative = inhibition, usual class: inhibitors; Vaccinia virus Venus reporter expression, fluorescence; calls by dose curve; tested in A549 cells; note: nearly all actives have a fitted effect of over 30% in size
# Marburg entry inh: Marburg virus entry inhibition; Marburg virus pseudotyped entry inhibition, cell reporter; Potency, µM (series often up to 37.8 µM), without a hit: top-dose activity change, negative = inhibition, usual class: inhibitors; 300,000 tested, 1.8% active; calls by dose curve; tested in HEK293 cells
# Starred values were filed as active, the others as inactive; i = inactive; ? = inconclusive; . = no result given; [ ] = remark or other dose. % is set by controls: 0 for no effect and ±100 for the full control effect; potency is the fitted concentration of half-maximal effect.
SMILES,VACV mCherry inh,Lassa entry inh,VACV Venus inh,Marburg entry inh
Fc1ccccc1CNCCc1c[nH]c2ccccc12,-12%,4%[46.1 µM],-6%,?
COc1cc(OC)c(/C=C/c2ccc3ccccc3[n+]2[O-])c(OC)c1,-10%,.,-8%,.
Cc1ccc(-c2csc(N)n2)cc1,11µM*,16%[46.1 µM],?,25%[46.1 µM]
O=C(/C=C/c1ccccc1)NC(=S)NNC(=O)c1cccnc1,.,21%,.,7%
CN(C)c1ccc(/C=C/c2ccnc3ccc(N)cc23)cc1,?,.,29%,.
CCn1cc(CN2CCOc3ccc(C(O)C4CCCCC4)cc3C2)c(C)n1 (stereo not given),-9%,.,-7%,.
C#CCOCCOCCOCCNc1nc(N2CCN(C(=O)CCCCCCCCCCNC(=O)[C@H](CCCCN)n3cc(C)nn3)CC2)nc(N2CCN(C(=O)CCCCCCCCCCNC(=O)[C@H](CCCN=C(N)N)n3cc(C[C@@H](C)CC)nn3)CC2)n1,?,.,10µM*,.
COc1ccc(/C=C2\CN(Cc3ccccc3)C/C(=C\c3ccc(OC)cc3)C2=O)cc1,-14%,7.9µM*,-9%,?
O=C(C[n+]1ccncc1)c1ccc(Br)cc1,-19%,.,-2%,.
N/C(=N\OC(=O)N1CCOCC1)c1ccc(Cl)cc1,-14%,?,-13%,10µM*
COc1ccccc1NS(=O)(=O)c1cccc(NC(=O)Cc2cccs2)c1,-26%,16µM*,-15%,-21%
CCOCCCn1c(=N)c(C(=O)NCc2ccc3c(c2)OCO3)cc2c(=O)n3cccc(C)c3nc21,.,?,.,5.2µM*
COc1ccc(C(OCC(O)CNC(C)c2ccccc2)c2ccc(OC)cc2)cc1 (stereo not given),?,?,-27%,3.5µM*
COc1ccc(-c2ccc(CN3C(CC(C)C)C(=O)N(Cc4cn(CC5CCCCC5)nn4)CCS3(=O)=O)cc2)cc1OC (stereo not given),-11%,.,-30%,.
CCN(CC(=O)Nc1cccc(C(C)=O)c1)S(=O)(=O)c1ccc(OC)cc1,.,-6%,-6%,?
COc1cc(=O)n2c(c1C(=O)N(C)Cc1nonc1C)CCN(Cc1ccccc1F)CC2,-2%,.,1%,.
CCN(CC)S(=O)(=O)c1ccc2c(c1)nc(SCC(=O)N1CCOCC1)n2-c1ccccc1OC,.,-26%,.,?
O=C(Nc1ccc2c(c1)CCC2)c1cnn2c1NC(=C1CC1)C=C2C(F)F,-6%,.,-17%,.
Cc1cc(C)c(S(=O)(=O)N2CCN(C(=O)c3c(C)nn(-c4ccccc4)c3Cl)CC2)c(C)c1,i,?,?,14µM*
CCCCCCCCCCCCCCCC[n+]1ccc(C(N)=O)cc1,i,?,-15%,-16%
COc1ccc(OCCSc2nnc(C)n2-c2ccccc2)cc1,.,9.2µM*,.,?
O=C1CC[C@@H](CN(Cc2cccnc2)C2CCN(c3ccc(NC(=O)c4cnccn4)cc3)CC2)N1,i,.,2%,.
COc1cc(/C=C/C(=O)CC(=O)/C=C/c2ccc(O)c(OC)c2)ccc1O,15%,18µM*,9%,?
COc1cc(/C=C/c2ccc3cccc(O)c3n2)cc(OC)c1OC,8.9µM*,?,-22%,?
Cc1cnc(C)c(-c2cc(F)cc3c2OC(CNC(=O)CN2CCCC2)C3)n1 (stereo not given),-1%,.,-14%,.
SMILES,VACV mCherry inh,Lassa entry inh,VACV Venus inh,Marburg entry inh
COc1cc(C(=O)Oc2ccccc2/C=N/NC(=O)c2ccc(C)cc2)cc(OC)c1OC,.,8.9µM*,?,?
COc1cc(=O)n2c(c1C(=O)NCc1nonc1C)CCN(C(=O)c1cccc(C)c1C)CC2,i,.,0%,.
Cc1ccc(N=C2NC(=O)/C(=C/c3cn(C)c4ccccc34)S2)cc1C,-12%,0.1µM*,175%,?
C=C(C)COc1ccc(-c2[nH]ncc2Oc2ccc(OC)cc2)c(O)c1,14µM*,.,?,.
CC(C)N(C(=O)[C@H]1C[C@H](CC(=O)NCCc2ccccn2)C(=O)N2CCc3c([nH]c4cc(-c5ccco5)ccc34)[C@]12C)C(C)C,-19%,.,?,.
CC(C)C/C(=N/O)c1cn(C)c2ccccc12,-17%,1.1µM*,-14%,?
C=CCN(CC=C)c1ccc(/C=C/c2ccnc3ccccc23)cc1,-15%,.,15%,.
Cc1cc(C(=O)N2CCN(c3cccc(Cl)c3)CC2)c(C)o1,?,?,?,6.3µM*
